Results with a measured potency or affinity are listed apart. Activity calls are given as the source filed them.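 How the source made its calls: active means fitted half-maximal dose no more than twice the top valid tested dose, for compounds that lower signal; inconclusive means fit invalid, or curve flat with activity between -70 and -30; inactive means potency past limit, curve flat within ±30, or signal increasing.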
These compounds were tested against NAD-dependent protein deacylase sirtuin-5, mitochondrial (Homo sapiens) (UniProt Q9NXA8) (assay: SIRT5 deacylase inhibitors, dose response, biochemical, fluorescence imaging, cherry-pick, set 6 (AID 720597;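 further: lower AMC signal can also come from blocking the trypsin step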)). Details: Purified SirT5, succinyl-peptide-AMC/trypsin fluorescence; series mostly up to 15 µM.
Chain of NAD-dependent protein deacylase sirtuin-5, mitochondrial (Homo sapiens) (Q9NXA8 whole entry, looked up): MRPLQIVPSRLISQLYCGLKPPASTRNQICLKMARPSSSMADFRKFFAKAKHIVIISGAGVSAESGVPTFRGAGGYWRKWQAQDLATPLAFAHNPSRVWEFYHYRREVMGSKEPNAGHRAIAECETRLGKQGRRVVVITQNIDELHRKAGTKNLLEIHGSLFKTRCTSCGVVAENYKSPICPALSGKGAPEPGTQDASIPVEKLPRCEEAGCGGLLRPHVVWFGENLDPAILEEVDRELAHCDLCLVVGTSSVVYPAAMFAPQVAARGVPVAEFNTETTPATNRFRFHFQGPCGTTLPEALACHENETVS

outcome, inactive:
COCC(=O)N1C[C@@H](C)[C@@H](OC)CN(C)C(=O)c2ccc(NC(=O)c3cc(C)on3)cc2OC[C@@H]1C
C[C@@H]1CCCCO[C@@H](CN(C)Cc2ccc(C(F)(F)F)cc2)[C@@H](C)CN([C@@H](C)CO)C(=O)c2cc(NS(=O)(=O)c3cccs3)ccc2O1
O=C(C[C@@H]1CC[C@@H](NS(=O)(=O)c2ccc(F)cc2)[C@@H](CO)O1)N1CCC(Cc2ccccc2)CC1
C[C@H](CO)N1C[C@H](C)[C@@H](CN(C)Cc2ccc(Cl)c(Cl)c2)Oc2ccc(NC(=O)CCCCCC(=O)Nc3ccccc3N)cc2CC1=O
C[C@@H]1CCCCO[C@@H](CN(C)Cc2ccc(C(F)(F)F)cc2)[C@H](C)CN([C@@H](C)CO)C(=O)c2cc(NS(=O)(=O)c3ccc(F)cc3)ccc2O1
O=C(Nc1ccccc1F)N1C[C@@H]2N[C@H](C1)C2c1ccc(/C=C/c2ccccc2)cc1 (stereo partly specified)
COc1ccc(NC(=O)N(C)C[C@H]2Oc3cc(C#CCC(C)C)ccc3S(=O)(=O)N([C@@H](C)CO)C[C@@H]2C)cc1
CCC(=O)N1C[C@H]2[C@@H](c3ccccc31)[C@@H](CO)N2Cc1cc(F)ccc1F
C[C@H](CO)N1C[C@H](C)[C@H](CN(C)Cc2ccc(Oc3ccccc3)cc2)Oc2ccc(NC(=O)Cc3ccccc3)cc2C1=O
COc1cccc(S(=O)(=O)N(C)C[C@H]2Oc3cc(C4=CCCC4)ccc3S(=O)(=O)N([C@H](C)CO)C[C@H]2C)c1
O=S(=O)(c1cccs1)N1CCCCN2[C@H](CO)[C@H](c3ccc(C4=CCCCC4)cc3)[C@H]2C1
